# Compounds with a hit are over-represented: about 9.4% of the library has one in this group of screens.
# FLuc counter = qHTS profiling assay for firefly luciferase inhibitor/activator using purifed enzyme and Km concentrations of substrates (counterscreen for miR-21 project); Luciferin 4-monooxygenase (Photinus pyralis), P08659; purified FLuc, Km substrates, luminescence inhibition; Potency, µM (highest dose often 57.5 µM), without a hit: at the top dose activity change, negative = inhibition, actives largely listed as inhibitors; 6.9% of 360,000 active; AID 588342, 2011;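 further: plate controls were vehicle for no effect and reference inhibitor for full effect; nearly all actives have a fitted effect of over 55% in size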
# Target sequence (P08659 whole entry, looked up): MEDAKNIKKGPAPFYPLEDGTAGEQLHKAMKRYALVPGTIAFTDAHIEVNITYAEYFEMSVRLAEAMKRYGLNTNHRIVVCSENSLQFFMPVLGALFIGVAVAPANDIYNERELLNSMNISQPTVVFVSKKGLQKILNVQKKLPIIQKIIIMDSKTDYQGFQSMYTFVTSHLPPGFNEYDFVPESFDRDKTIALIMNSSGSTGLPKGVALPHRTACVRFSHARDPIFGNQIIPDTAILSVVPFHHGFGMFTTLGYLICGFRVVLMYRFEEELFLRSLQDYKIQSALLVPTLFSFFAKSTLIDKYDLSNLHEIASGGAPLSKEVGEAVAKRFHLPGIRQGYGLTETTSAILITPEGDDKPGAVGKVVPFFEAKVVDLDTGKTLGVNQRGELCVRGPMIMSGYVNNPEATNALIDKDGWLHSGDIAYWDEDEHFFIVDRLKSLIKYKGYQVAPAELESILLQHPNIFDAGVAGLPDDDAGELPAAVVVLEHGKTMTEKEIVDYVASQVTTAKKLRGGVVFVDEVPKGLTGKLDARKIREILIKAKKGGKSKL
#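 Biochemical qHTS of compounds, final roughly 60 µM downward over six points, against 10 nM purified firefly luciferase using Km concentrations of substrates (10 uM D-luciferin, 10 uM ATP) in Tris acetate pH 7.5 buffer; luminescence output.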
# SMN2 splice up = qHTS Assay for Enhancers of SMN2 Splice Variant Expression; AID 1458, 2008; HEK293 SMN2-luciferase splicing reporter, luminescence, 30-36 h; 2.8% of 210,000 active; Potency, µM (top dose mostly 46.1 µM), for inactives: top-dose activity change, positive = activation, hits mostly activators; further: % of control where 0% means no effect; nearly all actives have a fitted effect of over 55% in size
#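 HEK293 cells carry an SMN2 […]–luciferase reporter in which exon 7 inclusion puts luciferase in frame. Cells were plated 10-12 h before compound addition, then incubated 30-36 h at 37C. ONE-Glo luminescence was read; sodium butyrate at 4.5 mM final served as control.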
# NPC1 promoter act = qHTS Assay for NPC1 Promoter Activators | Huh7 NPC1 promoter luciferase reporter, 24 h | AID 485313, 2010 | 2.4% of 320,000 active | Potency, µM (titrated, usually from 9.22 µM), without a hit: at the top dose activation, most hits filed as activators; further: % of control where 0% means no effect; nearly all actives have a fitted effect of over 60% in size
#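 Luminescence read-out of NPC1 promoter-driven luciferase in stably transfected Huh7 cells; compounds delivered in DMSO and left 24 h at 37C, 5% CO2, qHTS titration format.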
# ELG1 repair inh = qHTS screen for small molecules that inhibit ELG1-dependent DNA repair in human embryonic kidney (HEK293T) cells expressing luciferase-tagged ELG1; HEK293T ELG1-luciferase reporter, luminescence, 16 h; DNA damage induced by 5-fluorouridine; Potency, µM (highest dose often 46.1 µM), for inactives: top-dose activity change, negative = inhibition, actives largely listed as inhibitors; 2.3% of 330,000 active; further: on the % scale 0 is the no-effect control and ±100 the full control effect; nearly all actives have a fitted effect of over 55% in size
#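 Quantitative HTS, concentration-response format. 2,000 cells/well co-treated with 5-fluorouridine and compound, 16 hr in 5% CO2 at 37 °C; ONE-Glo luminescence read after 30 min.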
# ELG1 genotox = qHTS screen for small molecules that induce genotoxicity in human embryonic kidney (HEK293T) cells expressing luciferase-tagged ELG1. 1.3% of 330,000 active. HEK293T ELG1-luciferase reporter, luminescence, 16 h. Potency, µM (top dose mostly 46 µM), for inactives: at the highest dose activity change, positive = activation, hits mostly activators; further: % of control where 0% means no effect; nearly all actives have a fitted effect of over 60% in size
#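 Step 1: seed 2,000 HEK293T ELG1-luciferase cells per well. Step 2: add compound or DMSO, incubate 16 hr at 37 °C. Step 3: ONE-Glo, 30 min at room temperature, read luminescence.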
# Rab9 promoter act = qHTS Assay for Rab9 Promoter Activators. Huh7 Rab9 promoter-luciferase reporter, luminescence, 24 h. Potency, µM (titrated, usually from 9.22 µM), without a hit: top-dose activation, negative = inhibition, actives largely listed as activators. 2.8% of 320,000 active; further: % of control where 0% means no effect; nearly all actives have a fitted effect of over 60% in size
#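 Huh7 cells stably carrying a Rab9 promoter-luciferase reporter, 1500 cells per well in OP-MEM I with 10% FBS, treated with compound 24 hours at 37C. Luciferase activity read by luminescence after 10 minutes with Amplite reagent.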
# Active calls of the source: *; u = inconclusive; x = no result given; ! = repeats disagree; [ ] = another dose, or the depositor's remark. The call rests on the fitted dose curve; in most records, active means well fitted curve in the direction sought with a large enough effect; inconclusive means small, poorly fitted or top-dose-only effect, or another doubt; inactive means no such curve, though single readings can be large; an effect the other way counts as inactive or inconclusive. Potency means the concentration at half of the fitted maximal effect.
SMILES,FLuc counter,SMN2 splice up,NPC1 promoter act,ELG1 repair inh,ELG1 genotox,Rab9 promoter act
CCN(CC)c1ccc(NC(=O)C2CCN(c3nnc(-n4cccc4)s3)CC2)c(C)c1,-2%,x,x,x,x,x
c1csc(-c2nc(NCC3CCCO3)c3ccccc3n2)c1 (stereo not drawn),-1%,x,-4%,-21%,-14%,-7%
CCc1ccc(NC(=O)c2cc(C(C)=O)n3ccccc23)cc1,15µM*,x,x,x,x,x
CCOc1cccc(C(=O)Nc2ccc3c(c2)OCCO3)c1,1.5µM*,x,u,u,2.3µM*,u
O=C(Nc1ccc(F)cc1F)c1cc(-c2ccco2)on1,4.3µM*,-17%,-8%,u,u,7%
Cc1cccc(/C(N)=N/OC(=O)c2cccc3ccccc23)c1,4.3µM*,x,3.5µM*,u,15%,4µM*
Oc1ccc(Cl)cc1CNc1cnc2ccccc2c1,-13%,x,-4%,-5%,4%,4%
CSc1ccc(Cl)c(C(=O)Nc2cc(S(=O)(=O)N3CCOCC3)ccc2N2CCOCC2)c1,x,x,x,18µM*,-3%,x
C=CCn1c(/N=C/c2ccc3c(c2)OCO3)nc2ccccc21,6.7µM*,10%,0%,-8%,1%,-2%
COc1ccc(-c2nc(NC(=O)C3CCN(c4nc5ccccc5o4)CC3)sc2C)cc1,0%,-66%,-7%,12µM*,-17%,1%
CCOC(=O)/C(C#N)=C/c1cc(C)n(-c2ccc(C)cc2)c1C,2.4µM*,-7%,2.8µM*,u,1.8µM*,1µM*
O=C(O)c1cccc2c(/C=N/Nc3ccccn3)c[nH]c12,8.5µM*,x,u,u,8%,2.8µM*
Cc1cc(C)nc(SCC(=O)N/N=C/c2cc(C)n(-c3ccccc3C)c2C)n1,17µM*,-14%,0%,12%,-1%,-1%
CC(=O)c1ccc(N2CCN(C(=O)c3n[nH]c4ccccc34)CC2)cc1,-8%,-5%,-8%,0%,-2%,-2%
CC(NC(=O)c1cc(COc2cccc(C(F)(F)F)c2)on1)c1nccs1 (stereo not drawn),15µM*,x,u,u,u,2.8µM*
CC1=NN(c2ccccc2)C(=O)/C1=C/c1cccs1,8.5µM*,3%,9%,u,17%,-2%
c1ccc2c(c1)Cn1nnnc1-2,5%,-7%,17%,0%,-6%,13%
O=c1oc(-c2ccccc2)nc2sc3c(c12)CCCC3,1.2µM*,u,24%,u,23%,u
O=C(COc1ncnc2ccccc12)c1ccc2c(c1)OCCO2,4.8µM*,x,1.1µM*,u,u,1.1µM*
O=C(N/N=C/c1cccnc1)c1ccc2c(c1)OCCO2,6µM*,8.9µM*,u,u,u,3.2µM*
Cc1ccccc1CNC(=O)c1ccc(CSc2nc3cccnc3n2Cc2ccccc2)cc1,1%,x,x,x,x,x
Cc1cccc2sc(N(Cc3cccnc3)C(=O)C3COc4ccccc4O3)nc12 (stereo not drawn),-6%,x,x,x,x,x
O=C(NNC(=O)c1ccccc1OCc1ccccc1)c1ccccc1O,19µM*,x,-13%,u,6%,-20%
Cc1cc(/C=N/Nc2nc(N3CCOCC3)nc(N3CCOCC3)n2)c(C)n1-c1ccccc1,u,-23%,0%,7.3µM*,-8%,3%
CCOC(=O)Cc1csc2nc(-c3ccccc3)nn12,-15%,x,-3%,23%,0%,0%
SMILES,FLuc counter,SMN2 splice up,NPC1 promoter act,ELG1 repair inh,ELG1 genotox,Rab9 promoter act
CC(C)c1ccc(NC(=O)c2ccccc2NC(=O)C2CCCCC2C(=O)O)cc1 (stereo not drawn),u,x,25%,u,14%,u
CC(C)OC(=O)/C(C#N)=C/c1cn(C)c2ccccc12,-5%,x,1%,14%,-3%,1%
COc1ccccc1CCNC(=O)c1ccc(-c2nc(CSc3ccc(C)cc3)c(C)o2)cc1,-12%,x,x,x,x,x
O=C(CSc1nnc(-c2ccccc2Cl)o1)N1CCOCC1,19µM*,x,2.2µM*,u,u,3.5µM*
COc1cccc(C(=O)O/N=C2\CCS(=O)(=O)c3sccc32)c1,1.5µM*,2%,-7%,6%,1%,6%
CCOC(=O)c1ccc(NC(=O)CSc2nc3sc(C(=O)O)c(C)c3c(=O)[nH]2)cc1,17µM*,-1%,-3%,14%,3%,u
Cc1cc(-c2ccc(Cl)cc2)n2nc(C)cc2n1,-1%,x,-4%,-6%,-1%,3%
O=C(CCSCc1cnn(-c2ccccc2)c1-n1cccc1)NCc1ccccc1Cl,-17%,x,x,x,x,x
CCCCN(CC)CCCNC(=O)c1cc2c(=O)[nH]c3ccccc3c2n1C,-4%,16%,x,x,x,x
O=C(Cn1nnc(-c2ccccc2)n1)N1CCCCC1,0%,x,27%,u,u,u
CCC(=O)N1CCN(c2nc(-c3ccc(Cl)cc3)cs2)CC1,27µM*,-42%,2%,2%,4%,1%
CCc1cccc(C)c1NC(=O)Cn1c(=O)cc(C)c2c(C)nn(-c3cccc(F)c3)c21,-3%,x,x,x,x,x

# Screening results (PubChem)
